Out of some 360,000 compounds screened, about 510 (0.14%) were called active. The sample as a whole holds a higher share of actives than the screen did. Values without a mark were called inactive.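 The calls were made as follows: active = mean normalized replicate activity at least 40 and at least half of replicates scoring 40 or more; inconclusive = only one of the two criteria met; inactive = mean below 40 and under half of replicates reaching 40.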

Chain of DNA repair and recombination protein RAD54-like (Homo sapiens) (Q92698 whole entry, looked up): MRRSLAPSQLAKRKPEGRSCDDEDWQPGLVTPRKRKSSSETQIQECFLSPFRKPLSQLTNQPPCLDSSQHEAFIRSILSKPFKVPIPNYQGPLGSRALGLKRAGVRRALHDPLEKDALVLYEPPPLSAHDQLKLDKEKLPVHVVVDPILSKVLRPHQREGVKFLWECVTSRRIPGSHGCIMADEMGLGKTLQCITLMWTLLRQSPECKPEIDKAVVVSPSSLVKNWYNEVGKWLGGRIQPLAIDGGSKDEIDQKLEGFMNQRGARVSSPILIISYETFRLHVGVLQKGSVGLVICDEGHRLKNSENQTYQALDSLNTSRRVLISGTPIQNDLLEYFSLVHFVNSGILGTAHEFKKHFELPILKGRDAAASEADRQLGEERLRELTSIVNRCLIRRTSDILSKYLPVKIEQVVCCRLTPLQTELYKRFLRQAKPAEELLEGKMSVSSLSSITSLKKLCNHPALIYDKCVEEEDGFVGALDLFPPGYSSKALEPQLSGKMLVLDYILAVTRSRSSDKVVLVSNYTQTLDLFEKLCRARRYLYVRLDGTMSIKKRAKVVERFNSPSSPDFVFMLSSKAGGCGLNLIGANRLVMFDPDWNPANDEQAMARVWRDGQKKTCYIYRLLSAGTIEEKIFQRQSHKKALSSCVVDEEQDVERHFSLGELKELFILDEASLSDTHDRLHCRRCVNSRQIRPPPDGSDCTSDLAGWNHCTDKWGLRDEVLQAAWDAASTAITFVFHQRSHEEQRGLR

The assay concerns the target DNA repair and recombination protein RAD54-like (Homo sapiens) (UniProt Q92698). Nature of the assay: RAD54 Holliday junction migration blockers – biochemical, fluorescence, single point, primary screen (AID 602329).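 Also: 0% = median of neutral control wells and 100% = median of positive control wells; inhibitors cause a drop in the FAM fluorescence signal.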 Particulars: RAD54 Holliday junction branch migration, FAM/BHQ fluorescence; at 10.4 µM; stronger effect = higher value.
Broadly, the inhibition is the drop in the measured response relative to a control, in per cent. Turning to `COCC(=O)Nc1ccc2c(c1)[C@@H]1C[C@@H](CC(=O)N3CCN(C)CC3)O[C@H](CO)[C@@H]1O2`, the inhibition is 7.82%. The same measure for `CCCNC(=O)C[C@@H]1CC[C@H]2[C@@H](COC[C@@H](O)CN2Cc2ccccc2F)O1`: 6.11%; for `CO[C@@H]1CN(C)C(=O)c2cc(NC(=O)C3CCOCC3)ccc2OC[C@@H](C)NC[C@@H]1C`: 8.52%; for `O=C(N[C@H]1CC[C@@H](CCNS(=O)(=O)c2cccc(Cl)c2)O[C@@H]1CO)c1ccncc1`: -2.66%. For the molecule `Cn1cnc(S(=O)(=O)N2C[C@H](O)COC[C@@H]3O[C@H](CC(=O)NCc4cccc(F)c4)CC[C@H]32)c1`, the inhibition is 7.2%. For `Cc1ccc(S(=O)(=O)c2cc3c(=O)n4cccc(C)c4nc3n(CCc3ccccc3)c2=N)cc1C` the value was 0.033%; for `C[C@@H](O)C#Cc1ccc([C@H]2[C@H](CO)N3CCCCN(C(=O)c4ccc5c(c4)OCO5)C[C@@H]23)cc1`, 1.48%. For `CCN(CC)CCn1c2ccc(Cl)cc2c2nc(C)sc21` the value was 63.6% (active); for `CN1c2ccc(-c3cccc(C#N)c3)cc2[C@@H]2[C@@H](CCN2C(=O)NC2CCCCC2)[C@@H]1CO`, -3.76%.

For `O=C(C1CCC1)N1CC[C@H]2[C@H](CO)Nc3ccc(-c4cccc(F)c4)cc3[C@H]21`, the inhibition was 2.5%. For `CO[C@@H]1CN(C)C(=O)c2cc(NS(=O)(=O)CC(F)(F)F)ccc2OC[C@@H](C)N(Cc2ccccn2)C[C@H]1C`, the inhibition was -9.64%.

Take `CN1CCN(CCCNC(=O)c2cc3c(=O)oc4ccccc4c3s2)CC1`: the inhibition is 55.7% (active).

Regarding `O=C(Nc1cc(F)ccc1F)N1C[C@H]2[C@@H](c3ccccc31)[C@@H](CO)N2C(=O)c1ccccc1`, the inhibition is 8.71%.

`CC(=O)N(C)C[C@H]1Oc2cc(C#Cc3ccccc3F)ccc2S(=O)(=O)N([C@H](C)CO)C[C@@H]1C`: the inhibition is 2%. For `O=C(Cc1ccncc1)NCC[C@H]1CC[C@H](NC(=O)Nc2cccc(F)c2)[C@H](CO)O1` the value was -5.21%; for `O=C(NCCCN1CCOCC1)c1cnn2c(-c3ccccc3)cc(-c3ccccc3)nc12`, 58.3% (active).

As for `CC(C)CC#Cc1cnc2c(c1)C(=O)N([C@@H](C)CO)C[C@@H](C)[C@@H](CN(C)S(=O)(=O)c1cccs1)O2`, the inhibition is 12.1%. The same measure for `Cc1cccn2c(=O)c3cc(C#N)c(=NC(=O)c4cccnc4)n(CC4CCCO4)c3nc12` (configuration not stated): -4.7%; for `CCCCCn1c(=O)c(C(=O)OCC)c(Cl)c2ccccc21`: 0.614%; for `COc1ccccc1C(=O)N1C[C@H]2[C@@H](c3ccccc31)[C@H](CO)N2C(=O)C1CC1`: -5.07%.

With `CNC[C@H]1OCCCC[C@@H](C)Oc2ccc(NC(=O)c3ccccc3)cc2C(=O)N([C@@H](C)CO)C[C@H]1C`, the inhibition is 6.8%. For `C[C@H]1CN([C@@H](C)CO)C(=O)c2cc(C#CCN(C)C)cnc2O[C@H]1CN(C)C(=O)Cc1ccccc1` the value was 3.35%; for `N#Cc1ccccc1S(=O)(=O)N1CCN(Cc2c(O)ccc3ccccc23)CC1`, 1.29%. Take `Cc1ccc(S(=O)(=O)Nc2ccc3c(c2)C(=O)N([C@H](C)CO)C[C@H](C)[C@@H](CN(C)S(=O)(=O)c2cn(C)cn2)OCCCC[C@H](C)O3)cc1`: the inhibition is 1.15%. The same measure for `O=c1oc2c(CN3CCCCC3)c(O)ccc2c2c1CCCCC2`: 3.11%; for `CCCNC(=O)N(C)C[C@H]1Oc2ncc(-c3ccc(C(=O)N(C)C)cc3)cc2C(=O)N([C@@H](C)CO)C[C@@H]1C`: -0.543%; for `CO[C@@H]1CN(C)C(=O)c2cc(NC(=O)C3CCCC3)ccc2OC[C@@H](C)N(Cc2ccc(F)cc2)C[C@H]1C`: -4.74%. The same measure for `Cc1cc(C)c2nc3nc(C)cc(C)c3c(N)c2c1`: 96% (active); for `O=C(NC1Cc2ccccc2C1)[C@@H]1[C@@H](CO)[C@@H]2Cn3c(ccc(C4=CCCC4)c3=O)[C@H]1N2CC1CC1`: 2.91%; for `C[C@@H]1CN([C@@H](C)CO)C(=O)c2ccccc2-c2ccccc2CO[C@H]1CN(C)C(=O)Nc1ccccc1`: 2.07%.

Consider `CC(C)NC(=O)N(C)C[C@H]1Oc2ncc(-c3ccccc3F)cc2C(=O)N([C@@H](C)CO)C[C@@H]1C`, for which the inhibition was -5.71%. The same measure for `CCC(=O)Nc1ccc2c(c1)C(=O)N(C)C[C@H](OC)[C@@H](C)CN(Cc1cccnc1)[C@H](C)CO2`: -1.44%; for `CC(C)n1cnc2c(NCc3ccccc3)cc(OCC3CCN(C)CC3)cc21`: 78.7% (active). For the molecule `CC(C)NC(=O)Nc1ccc2c(c1)C(=O)N([C@@H](C)CO)C[C@@H](C)[C@H](CN(C)Cc1ccc(-c3ccccc3)cc1)O2`, the inhibition was 20.7%. The same measure for `COc1ccc(S(=O)(=O)N2CCOCC2)cc1NC(=O)c1ccc(OCC(C)C)c(OC)c1`: 3.95%.

`C[C@@H]1CN([C@@H](C)CO)C(=O)c2cccc(NS(=O)(=O)c3ccccc3)c2O[C@@H]1CN(C)S(=O)(=O)c1ccc(F)cc1`: the inhibition is -8.79%. The same measure for `CC(=O)N1[C@@H]2Cn3c(ccc(C4=CCCC4)c3=O)[C@H]1[C@@H](C(=O)NC1CCC1)[C@@H]2CO`: 7.46%; for `CN(C)C(=O)C[C@@H]1C[C@@H]2c3cc(NC(=O)NC4CCCCC4)ccc3O[C@@H]2[C@H](CO)O1`: -2.4%; for `CO[C@H]1CN(C)C(=O)c2ccc(NC(=O)C3CCOCC3)cc2OC[C@H](C)NC[C@H]1C`: -0.243%.

Consider `CCCCCCCCCCOC(=O)Cn1c(COc2ccc(C)cc2)[n+](C)c2ccccc21`, for which the inhibition is 50.3% (active).

For the molecule `CCC(=O)N(C)C[C@@H]1Oc2ncc(/C=C/c3ccccc3)cc2C(=O)N([C@@H](C)CO)C[C@H]1C`, the inhibition is 0.476%.

With `O=C(NCCN1CCN(Cc2ccccc2)CC1)c1cc2c(=O)[nH]c3ccccc3c2s1`, the inhibition is -0.046%.

Values taken from PubChem BioAssay AID602329 (Broad Institute, 2012).
